Laboratory results reported in the OligoGym collection.

Target: ABHD8
Assay: pooled miR-30 sensor sort-seq; sequence = guide strand
Settings: shRNA
Further: reference of the scale not given here.

Sequence | sensor-assay potency score (higher = more potent)
TAGCGCTTGAAGATTGCTCGCA | 0.247
TTTAACAGCTGCTTCTCCTTGG | 0.506
AAACTTATCGTGCATGCCGTGG | -1.36
TTGAAGATTGAGCAGAAGCTGG | -0.887
TTGACCTCTACAAAGGTGTAGC | -0.315
TTTTCCACCAGCAACCGCCCAT | -0.43
TCACCTTGTGCACTAGGTCTGG | -0.472
TTCGCTTCTTGGCATAGCGCTT | -0.977
TTAACAGCTGCTTCTCCTTGGC | -0.231
TACAAAGGTGTAGCCATCGCTG | -0.814

Target: ACACB
Assay: as above
Settings: shRNA

Sequence | sensor-assay potency score (higher = more potent)
TTCATGTAGGTGGTGTAGCTGT | -0.772
TTGTAAGCTGGATCGATCCTTC | -0.276
TTCAGTAGTGAATCCGCTGGGA | 0.353
TAATTTCTTGAGGTTCTCGGGG | -0.145
TTGGACTGTACGAATGTCCGTA | 0.552
TTCTTGTCTTCTTTGGAGGGGG | -0.0633
TTTATCACACACTTGTCGTAGT | 0.458
TTATCAGATCTTTCTTTCGGAA | -0.751
TTGGATGTGTAGACCTCTCTTC | 0.36
TGTATCTGGACTCTCCTCCTTC | -0.0476
TTCTCAAACACACACGTCTTAT | -1.28
TTTATCAGATCTTTCTTTCGGA | 0.775
TTTGTCTGCATACATTTCTATG | -1.38
TTGATCTTGACCTCAGCCTGTA | 0.316
TACTTGTCTGAAAAGGATCGGG | 0.16
TTACTCTTGGTGATCGGCTTGG | 0.104
TTCGGTAACTGTCAACCTCTTC | -0.589
TATCACACACTTGTCGTAGTGG | 0.451
TTGTCATAAACATCTTCTGGGA | -0.671
TAGAGGTATTCCACTGTCCCTG | -0.211
